Source: the supplement of paper PMC10849652
Of roughly 7,900 targets only a part is listed; those with a hit were picked by preference. About 0.6% of all pairs of compound and target were hits.

How the values were obtained:
Assay in all cases: log2 fold change, soluble protein after heating vs DMSO (PISA); higher = thermal stabilisation; K562 cells, 10 uM, 30 min; active = over 0.2 and 3.5 SD of the protein, either way, in both replicates (recomputed)
[1] = compound: C1=CC=C(C=C1)[C@H](COC2=CC3=C(C=C2)NC(=O)N3)NC(=O)C4=CC=CN(C4=O)CC5=CC(=C(C=C5)F)F
Outline: (§1)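 K562 cells at 2×10^6 cells/mL were exposed to 10 μM compound for 30 min, then aliquots were heated for 3 min across 48°C-58°C, pooled, and extracted in PBS containing 0.5% NP-40 at 4°C. The supernatant after 21,000xg for 90 min was taken as soluble protein and measured by TMTpro 16plex LC-MS/MS with channel sums equalised. Thermal stability is reported relative to control samples, with values from duplicates. Fold changes are given on a log2 scale.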

[2] = compound: CC1=C(SC2=C1C(=N[C@H](C3=NN=C(N32)C)CC(=O)N)C4=CC=C(C=C4)Cl)C
Outline: as §1

[3] = compound: CC1=C2C(=CC=C1)N=C(N(C2=O)C3=CC=CC=C3C)CN4C=NC5=C(N=CN=C54)N
Outline: as §1

[4] = compound: Cc1sc2c(c1C)C(c1ccc(Cl)cc1)=N[C@@H](CC(=O)OC(C)(C)C)c1nnc(C)n1-2
Outline: as §1

[5] = compound: c1ccc([C@@H]2C[C@H]2NC2CCNCC2)cc1
Outline: as §1

Measured: log2 fold change

DCAF13 (UniProt Q9NV06)
inactive: [1] 0.105 | [2] -0.221 | [3] -0.152 | [4] 0.128 | [5] 0

CUX1 isoform 3 (UniProt P39880)
Sequence of UniProt P39880 (P39880 whole entry, looked up): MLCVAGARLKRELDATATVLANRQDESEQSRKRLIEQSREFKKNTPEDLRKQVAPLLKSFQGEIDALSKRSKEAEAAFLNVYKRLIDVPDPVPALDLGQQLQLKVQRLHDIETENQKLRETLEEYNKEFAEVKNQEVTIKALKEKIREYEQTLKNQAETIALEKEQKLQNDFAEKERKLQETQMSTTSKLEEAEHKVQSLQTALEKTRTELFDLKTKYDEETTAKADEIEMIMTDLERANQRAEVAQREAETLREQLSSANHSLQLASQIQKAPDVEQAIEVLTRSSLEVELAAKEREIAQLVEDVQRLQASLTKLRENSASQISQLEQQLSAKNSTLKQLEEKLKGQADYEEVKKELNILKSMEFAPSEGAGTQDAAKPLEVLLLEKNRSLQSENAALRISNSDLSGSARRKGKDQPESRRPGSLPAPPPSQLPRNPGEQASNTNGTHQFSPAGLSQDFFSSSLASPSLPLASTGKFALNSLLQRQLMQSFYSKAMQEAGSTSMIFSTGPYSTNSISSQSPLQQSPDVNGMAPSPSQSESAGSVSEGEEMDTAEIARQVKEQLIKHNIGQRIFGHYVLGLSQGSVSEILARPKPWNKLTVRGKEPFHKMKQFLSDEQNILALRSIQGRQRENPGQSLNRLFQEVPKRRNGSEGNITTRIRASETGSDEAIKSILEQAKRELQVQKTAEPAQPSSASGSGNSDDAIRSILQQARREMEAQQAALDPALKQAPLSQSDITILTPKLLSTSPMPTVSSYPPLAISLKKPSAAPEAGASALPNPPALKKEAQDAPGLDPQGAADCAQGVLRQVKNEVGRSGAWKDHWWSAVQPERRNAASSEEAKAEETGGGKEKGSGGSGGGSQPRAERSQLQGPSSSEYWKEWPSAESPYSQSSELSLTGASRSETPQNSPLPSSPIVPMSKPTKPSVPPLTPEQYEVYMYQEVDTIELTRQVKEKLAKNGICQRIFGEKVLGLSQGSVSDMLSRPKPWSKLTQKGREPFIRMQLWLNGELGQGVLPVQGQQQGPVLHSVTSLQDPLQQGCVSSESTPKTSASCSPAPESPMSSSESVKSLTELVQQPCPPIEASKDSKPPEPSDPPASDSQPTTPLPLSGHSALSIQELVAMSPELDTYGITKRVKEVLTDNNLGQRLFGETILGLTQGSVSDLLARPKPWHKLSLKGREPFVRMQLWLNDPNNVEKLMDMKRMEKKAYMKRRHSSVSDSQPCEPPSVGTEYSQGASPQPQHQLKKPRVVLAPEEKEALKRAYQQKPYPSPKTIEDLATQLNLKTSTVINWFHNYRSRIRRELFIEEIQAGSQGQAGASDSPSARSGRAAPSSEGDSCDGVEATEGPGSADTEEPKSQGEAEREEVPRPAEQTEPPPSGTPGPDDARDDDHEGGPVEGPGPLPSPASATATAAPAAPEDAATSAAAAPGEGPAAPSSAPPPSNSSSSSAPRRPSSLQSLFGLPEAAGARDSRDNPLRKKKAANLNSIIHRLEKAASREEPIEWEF
inactive: [1] 0 | [2] 0.025 | [3] 0.034 | [4] -0.009 | [5] 0.016

EBNA1BP2 (UniProt Q99848)
inactive: [1] 0.118 | [2] -0.378 | [3] -0.269 | [4] 0.306 | [5] -0.045

EGLN1 (UniProt Q9GZT9)
inactive: [1] 0.055 | [2] 0.06 | [3] 0.013 | [4] 0.008 | [5] 0.019

FAM3A (UniProt P98173)
inactive: [1] -0.01 | [2] -0.001 | [3] 0.038 | [4] -0.051 | [5] -0.014

FAM50A (UniProt Q14320)
Sequence of UniProt Q14320 (Q14320 whole entry, looked up): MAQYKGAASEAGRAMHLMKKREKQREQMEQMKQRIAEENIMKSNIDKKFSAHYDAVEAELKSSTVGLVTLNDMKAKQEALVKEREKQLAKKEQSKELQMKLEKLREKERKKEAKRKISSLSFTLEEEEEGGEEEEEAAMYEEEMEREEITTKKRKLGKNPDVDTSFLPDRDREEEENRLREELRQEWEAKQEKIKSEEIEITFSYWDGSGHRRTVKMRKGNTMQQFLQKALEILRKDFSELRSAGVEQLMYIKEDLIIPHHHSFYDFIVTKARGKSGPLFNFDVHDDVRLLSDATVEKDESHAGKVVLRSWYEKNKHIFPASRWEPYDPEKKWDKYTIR
inactive: [1] -0.026 | [2] 0.032 | [3] 0.033 | [4] -0.025 | [5] 0.007

EXOC8 (UniProt Q8IYI6)
inactive: [1] -0.004 | [2] 0.029 | [3] 0.03 | [4] 0.006 | [5] -0.051

ECPAS (UniProt Q5VYK3)
inactive: [1] -0.127 | [2] 0.047 | [3] 0.112 | [4] -0.032 | [5] -0.01

DNTTIP2 (UniProt Q5QJE6)
inactive: [1] -0.068 | [2] -0.117 | [3] -0.021 | [4] 0.087 | [5] 0.132

FAM177A1 isoform 2 (UniProt Q8N128)
Sequence of UniProt Q8N128 (Q8N128 whole entry, looked up): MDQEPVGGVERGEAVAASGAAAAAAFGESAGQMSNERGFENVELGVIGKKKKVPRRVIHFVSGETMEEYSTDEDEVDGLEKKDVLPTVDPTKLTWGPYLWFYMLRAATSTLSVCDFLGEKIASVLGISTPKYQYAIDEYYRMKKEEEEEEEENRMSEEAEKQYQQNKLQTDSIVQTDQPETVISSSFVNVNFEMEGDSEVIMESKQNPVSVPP
inactive: [1] -0.073 | [2] 0.047 | [3] 0.17 | [4] -0.002 | [5] 0.028

DOCK8 (UniProt Q8NF50)
Sequence of UniProt Q8NF50 (Q8NF50 whole entry, looked up): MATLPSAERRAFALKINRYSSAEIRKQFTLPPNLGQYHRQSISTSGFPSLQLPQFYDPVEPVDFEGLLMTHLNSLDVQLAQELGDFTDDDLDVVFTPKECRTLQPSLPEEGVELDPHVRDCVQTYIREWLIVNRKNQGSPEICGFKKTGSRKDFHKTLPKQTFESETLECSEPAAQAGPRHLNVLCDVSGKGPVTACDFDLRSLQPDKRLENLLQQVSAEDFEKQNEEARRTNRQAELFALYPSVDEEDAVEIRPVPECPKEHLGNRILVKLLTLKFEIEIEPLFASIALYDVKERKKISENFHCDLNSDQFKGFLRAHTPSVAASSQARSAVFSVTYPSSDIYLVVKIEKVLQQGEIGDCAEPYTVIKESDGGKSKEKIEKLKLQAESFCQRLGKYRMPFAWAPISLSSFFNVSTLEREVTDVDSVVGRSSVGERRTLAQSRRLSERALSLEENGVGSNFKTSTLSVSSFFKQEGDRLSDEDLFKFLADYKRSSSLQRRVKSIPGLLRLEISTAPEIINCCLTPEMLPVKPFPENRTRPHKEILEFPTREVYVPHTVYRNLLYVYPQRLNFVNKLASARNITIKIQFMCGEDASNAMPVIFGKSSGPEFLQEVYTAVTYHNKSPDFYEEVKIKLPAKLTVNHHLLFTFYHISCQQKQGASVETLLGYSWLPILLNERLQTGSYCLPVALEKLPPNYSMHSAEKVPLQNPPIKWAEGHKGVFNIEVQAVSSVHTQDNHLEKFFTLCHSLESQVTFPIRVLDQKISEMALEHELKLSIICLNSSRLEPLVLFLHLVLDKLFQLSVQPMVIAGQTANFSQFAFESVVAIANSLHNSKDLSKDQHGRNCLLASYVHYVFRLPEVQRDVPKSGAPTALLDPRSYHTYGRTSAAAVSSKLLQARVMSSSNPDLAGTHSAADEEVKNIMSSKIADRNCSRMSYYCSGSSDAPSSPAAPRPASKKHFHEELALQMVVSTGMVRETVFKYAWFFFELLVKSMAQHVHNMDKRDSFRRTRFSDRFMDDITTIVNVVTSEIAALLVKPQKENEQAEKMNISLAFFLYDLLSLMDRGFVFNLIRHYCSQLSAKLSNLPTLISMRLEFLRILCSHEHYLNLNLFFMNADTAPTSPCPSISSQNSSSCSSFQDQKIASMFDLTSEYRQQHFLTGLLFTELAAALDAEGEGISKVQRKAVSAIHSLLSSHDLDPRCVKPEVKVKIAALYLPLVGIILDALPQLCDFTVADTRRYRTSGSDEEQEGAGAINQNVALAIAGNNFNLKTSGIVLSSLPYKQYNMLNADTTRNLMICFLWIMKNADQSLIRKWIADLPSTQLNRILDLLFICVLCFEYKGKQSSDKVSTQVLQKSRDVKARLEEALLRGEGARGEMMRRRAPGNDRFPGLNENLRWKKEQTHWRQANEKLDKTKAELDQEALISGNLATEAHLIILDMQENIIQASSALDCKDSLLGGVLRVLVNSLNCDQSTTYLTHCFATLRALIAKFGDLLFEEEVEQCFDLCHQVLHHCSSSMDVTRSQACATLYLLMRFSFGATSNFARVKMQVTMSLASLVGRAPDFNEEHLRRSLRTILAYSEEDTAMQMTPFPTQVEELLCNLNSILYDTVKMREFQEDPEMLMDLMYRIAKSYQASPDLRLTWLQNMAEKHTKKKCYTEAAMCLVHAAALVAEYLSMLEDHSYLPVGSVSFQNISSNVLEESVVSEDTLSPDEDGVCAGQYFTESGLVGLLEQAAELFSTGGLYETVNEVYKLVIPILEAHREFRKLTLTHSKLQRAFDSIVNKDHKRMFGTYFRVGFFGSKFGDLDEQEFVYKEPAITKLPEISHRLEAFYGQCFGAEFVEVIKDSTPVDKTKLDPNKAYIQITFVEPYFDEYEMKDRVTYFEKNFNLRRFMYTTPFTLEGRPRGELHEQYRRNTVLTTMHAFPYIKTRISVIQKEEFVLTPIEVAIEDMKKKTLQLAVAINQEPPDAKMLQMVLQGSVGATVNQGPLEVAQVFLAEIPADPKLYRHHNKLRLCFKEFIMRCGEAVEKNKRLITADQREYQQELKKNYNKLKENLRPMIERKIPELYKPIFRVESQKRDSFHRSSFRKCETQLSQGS
inactive: [1] 0.096 | [2] -0.223 | [3] -0.01 | [4] 0.152 | [5] -0.087

E2F4 (UniProt Q16254)
Sequence of UniProt Q16254 (Q16254 whole entry, looked up): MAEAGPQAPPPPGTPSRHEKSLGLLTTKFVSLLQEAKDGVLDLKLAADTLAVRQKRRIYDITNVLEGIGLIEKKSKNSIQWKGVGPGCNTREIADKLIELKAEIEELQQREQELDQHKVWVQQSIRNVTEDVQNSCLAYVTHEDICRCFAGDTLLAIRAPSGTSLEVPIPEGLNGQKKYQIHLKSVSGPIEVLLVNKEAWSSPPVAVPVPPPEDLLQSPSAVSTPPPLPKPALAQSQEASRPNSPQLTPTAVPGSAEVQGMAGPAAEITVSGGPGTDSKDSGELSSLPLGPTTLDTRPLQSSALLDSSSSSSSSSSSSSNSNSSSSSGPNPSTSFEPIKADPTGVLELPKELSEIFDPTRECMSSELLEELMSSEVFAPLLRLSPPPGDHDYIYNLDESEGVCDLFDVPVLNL
inactive: [1] 0.006 | [2] 0.039 | [3] 0.098 | [4] 0.022 | [5] -0.001

CTSL (UniProt P07711)
inactive: [1] -0.017 | [2] -0.07 | [3] 0.015 | [4] 0.031 | [5] 0.104

EIF2AK1 (UniProt Q9BQI3)
inactive: [1] 0.025 | [2] -0.036 | [3] -0.051 | [4] 0.025 | [5] 0.018

CTSZ (UniProt Q9UBR2)
inactive: [1] -0.003 | [2] 0.009 | [3] 0.032 | [4] 0.039 | [5] -0.01

DHRS7B (UniProt Q6IAN0)
inactive: [1] 0.054 | [2] 0.032 | [3] -0.001 | [4] -0.018 | [5] -0.013

CYP51A1 (UniProt Q16850)
Sequence of UniProt Q16850 (Q16850 whole entry, looked up): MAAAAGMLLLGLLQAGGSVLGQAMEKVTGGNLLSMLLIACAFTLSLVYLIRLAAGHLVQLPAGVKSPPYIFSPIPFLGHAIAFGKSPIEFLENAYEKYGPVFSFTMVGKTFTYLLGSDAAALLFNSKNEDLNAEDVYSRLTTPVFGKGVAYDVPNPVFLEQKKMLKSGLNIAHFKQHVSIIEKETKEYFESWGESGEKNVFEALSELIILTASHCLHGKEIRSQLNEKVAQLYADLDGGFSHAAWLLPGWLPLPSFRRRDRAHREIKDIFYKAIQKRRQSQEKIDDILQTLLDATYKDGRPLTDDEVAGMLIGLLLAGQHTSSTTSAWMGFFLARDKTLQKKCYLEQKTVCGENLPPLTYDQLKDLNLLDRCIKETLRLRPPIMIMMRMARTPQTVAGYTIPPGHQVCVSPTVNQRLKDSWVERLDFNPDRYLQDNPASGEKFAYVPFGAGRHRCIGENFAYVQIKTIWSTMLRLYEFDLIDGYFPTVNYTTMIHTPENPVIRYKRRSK
inactive: [1] -0.096 | [2] 0.055 | [3] -0.037 | [4] -0.01 | [5] -0.001

EEF1D isoform 2 (UniProt P29692)
inactive: [1] -0.031 | [2] 0.003 | [3] 0.073 | [4] 0.012 | [5] -0.011

DCTPP1 (UniProt Q9H773)
inactive: [1] 0.022 | [2] 0.029 | [3] -0.015 | [4] -0.043 | [5] 0.009

DHX16 (UniProt O60231)
inactive: [1] -0.024 | [2] 0.007 | [3] 0.059 | [4] -0.003 | [5] 0.017

DNAJC7 (UniProt Q99615)
inactive: [1] -0.045 | [2] 0.043 | [3] 0.072 | [4] -0.013 | [5] 0

CTSB (UniProt P07858)
inactive: [1] -0.015 | [2] -0.024 | [3] 0.019 | [4] -0.024 | [5] -0.035

EHBP1L1 (UniProt Q8N3D4)
inactive: [1] -0.016 | [2] 0.065 | [3] 0.052 | [4] -0.022 | [5] -0.051

CUEDC2 (UniProt Q9H467)
inactive: [1] 0.036 | [2] 0.047 | [3] 0.038 | [4] 0.01 | [5] -0.022
